Data on 1 sequence can be found in publication PMC7862700, “An all-to-all approach to the identification of sequence-specific readers for epigenetic DNA modifications on cytosine”.

What all share (experiment): DAPPL (digital affinity profiling via proximity ligation, sequencing); 10 mM Tris-HCl pH 7.5, 50 mM NaCl, 1 mM DTT, 4% glycerol, room temperature, 30 min; GST-TFs on glutathione beads, 16-mer random dsDNA library, 0.1% formaldehyde crosslink after washing; high values mean tight binding
In one assay the target is T1, FEV (Homo sapiens, UniProt Q99581 1-238).
T1 sequence: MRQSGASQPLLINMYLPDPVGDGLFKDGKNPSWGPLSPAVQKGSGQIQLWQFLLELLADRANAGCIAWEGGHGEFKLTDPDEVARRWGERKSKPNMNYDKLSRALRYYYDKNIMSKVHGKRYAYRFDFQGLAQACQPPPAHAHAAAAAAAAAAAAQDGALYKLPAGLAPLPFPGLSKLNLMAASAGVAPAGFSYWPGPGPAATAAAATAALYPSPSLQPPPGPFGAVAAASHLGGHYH
The note with it: protein: recombinant; tags: N-terminal GST; dsDNA, one strand shown. Summed up: (§1)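 In yeast, human transcription factors were expressed with a GST fusion, then pulled down on glutathione beads and given DNA barcodes. Pooled with a tag-only sample, they were exposed to 200 nmole of a 16-mer random double-stranded DNA library (Tris/NaCl/DTT/glycerol buffer, room temperature, 30 min), washed, crosslinked with 0.1% formaldehyde, proximity-ligated using BsaI/T4 ligase for 1 h at 37 °C, PCR-amplified and read on an Illumina NextSeq500. Each hexamer's frequency of reads for a factor, divided by the matching frequency for the tag-only sample, gives the binding signal.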

The target of another assay is ETV5 (Homo sapiens, UniProt P41161 1-510). The note with it: protein: recombinant; tags: N-terminal GST; dsDNA, one strand shown. Summed up: as §1
The next assay concerns the target HSF1 (Homo sapiens, UniProt Q00613 1-529). The note with it: protein: recombinant; tags: N-terminal GST; chain copies: 3; dsDNA, one strand shown. Summed up:
as §1

The next assay deals with T2, SPIC (Homo sapiens, UniProt Q8N5J4 1-248).
T2 sequence: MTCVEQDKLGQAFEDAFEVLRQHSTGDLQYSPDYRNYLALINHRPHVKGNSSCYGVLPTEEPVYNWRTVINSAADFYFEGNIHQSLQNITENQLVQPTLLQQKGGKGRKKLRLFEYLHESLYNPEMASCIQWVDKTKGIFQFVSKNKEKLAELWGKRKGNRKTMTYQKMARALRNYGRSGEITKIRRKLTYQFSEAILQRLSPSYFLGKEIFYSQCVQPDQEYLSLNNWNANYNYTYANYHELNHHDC
The note with it: protein: recombinant; tags: N-terminal GST; dsDNA, one strand shown. Summed up: as §1

The target in another assay is ELF4 (Homo sapiens, UniProt Q99607 1-663). The note with it: protein: recombinant; tags: N-terminal GST; dsDNA, one strand shown. Summed up: as §1
A further assay has as its target T3, ELK4 (Homo sapiens, UniProt P28324-2 1-405).
T3 sequence: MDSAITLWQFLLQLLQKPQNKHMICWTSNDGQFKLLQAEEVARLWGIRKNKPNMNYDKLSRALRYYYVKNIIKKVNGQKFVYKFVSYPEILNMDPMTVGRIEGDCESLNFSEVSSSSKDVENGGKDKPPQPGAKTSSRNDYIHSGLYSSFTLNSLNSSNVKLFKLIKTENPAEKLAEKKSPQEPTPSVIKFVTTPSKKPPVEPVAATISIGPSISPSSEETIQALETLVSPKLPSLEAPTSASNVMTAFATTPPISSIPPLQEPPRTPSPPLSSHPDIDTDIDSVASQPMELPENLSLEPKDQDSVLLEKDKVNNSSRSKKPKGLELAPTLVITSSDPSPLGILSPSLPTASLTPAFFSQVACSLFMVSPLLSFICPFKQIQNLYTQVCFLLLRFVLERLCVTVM
The note with it: protein: recombinant; tags: N-terminal GST; dsDNA, one strand shown. The method in brief: as §1

For another assay, the target named is T4, ETV2 (Homo sapiens, UniProt O00321 1-342).
T4 sequence: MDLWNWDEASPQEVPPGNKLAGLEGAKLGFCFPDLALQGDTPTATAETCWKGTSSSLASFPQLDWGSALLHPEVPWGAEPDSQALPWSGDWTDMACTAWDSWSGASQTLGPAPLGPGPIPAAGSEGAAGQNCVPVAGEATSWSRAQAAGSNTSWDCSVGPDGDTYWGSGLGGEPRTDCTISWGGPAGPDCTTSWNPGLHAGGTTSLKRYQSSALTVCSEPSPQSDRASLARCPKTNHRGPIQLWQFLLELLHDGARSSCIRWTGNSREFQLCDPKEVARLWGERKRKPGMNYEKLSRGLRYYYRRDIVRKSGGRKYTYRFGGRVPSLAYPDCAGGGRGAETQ
The note with it: protein: recombinant; tags: N-terminal GST; dsDNA, one strand shown. Summed up:
as §1

The target of a further assay is T5, ELF3 (Homo sapiens, UniProt P78545 1-371).
T5 sequence: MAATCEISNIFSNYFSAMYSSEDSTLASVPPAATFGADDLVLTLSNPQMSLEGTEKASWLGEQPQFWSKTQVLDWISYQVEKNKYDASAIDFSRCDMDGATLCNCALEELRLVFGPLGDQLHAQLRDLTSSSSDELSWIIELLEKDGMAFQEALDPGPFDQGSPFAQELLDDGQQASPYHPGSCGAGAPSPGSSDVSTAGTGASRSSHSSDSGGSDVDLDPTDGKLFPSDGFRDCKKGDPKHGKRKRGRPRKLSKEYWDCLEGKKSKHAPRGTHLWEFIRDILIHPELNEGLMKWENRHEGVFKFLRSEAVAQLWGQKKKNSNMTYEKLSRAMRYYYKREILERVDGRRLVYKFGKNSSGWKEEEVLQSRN
The note with it: protein: recombinant; tags: N-terminal GST; dsDNA, one strand shown. The method in brief:
as §1

For a further assay, the target named is CRX (Homo sapiens, UniProt O43186 1-299). The note with it: protein: recombinant; tags: N-terminal GST; dsDNA, one strand shown. The method in brief: as §1
For another assay, the target named is ETV1 (Homo sapiens, UniProt P50549 1-477). The note with it: protein: recombinant; tags: N-terminal GST; dsDNA, one strand shown. The method in brief: as §1
The target in another assay is T6, ERF (Homo sapiens, UniProt P50548 1-548).
T6 sequence: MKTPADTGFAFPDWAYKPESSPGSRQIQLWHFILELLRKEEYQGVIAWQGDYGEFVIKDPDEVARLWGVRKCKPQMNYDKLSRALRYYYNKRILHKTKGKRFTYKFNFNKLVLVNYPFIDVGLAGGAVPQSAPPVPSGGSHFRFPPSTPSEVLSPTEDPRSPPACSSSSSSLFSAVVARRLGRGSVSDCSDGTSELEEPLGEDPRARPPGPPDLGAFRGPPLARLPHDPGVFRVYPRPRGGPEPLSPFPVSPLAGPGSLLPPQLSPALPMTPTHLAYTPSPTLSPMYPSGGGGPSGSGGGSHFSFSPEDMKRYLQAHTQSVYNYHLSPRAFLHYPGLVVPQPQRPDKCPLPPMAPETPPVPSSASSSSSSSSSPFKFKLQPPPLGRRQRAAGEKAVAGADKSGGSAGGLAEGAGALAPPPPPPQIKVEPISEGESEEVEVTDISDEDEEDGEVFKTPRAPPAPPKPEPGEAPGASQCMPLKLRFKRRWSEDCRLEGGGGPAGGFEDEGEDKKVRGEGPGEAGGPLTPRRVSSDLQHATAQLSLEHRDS
The note with it: protein: recombinant; tags: N-terminal GST; dsDNA, one strand shown. Summed up:
as §1

The target of another assay is T7, ETV3L (Homo sapiens, UniProt Q6ZN32 1-361).
T7 sequence: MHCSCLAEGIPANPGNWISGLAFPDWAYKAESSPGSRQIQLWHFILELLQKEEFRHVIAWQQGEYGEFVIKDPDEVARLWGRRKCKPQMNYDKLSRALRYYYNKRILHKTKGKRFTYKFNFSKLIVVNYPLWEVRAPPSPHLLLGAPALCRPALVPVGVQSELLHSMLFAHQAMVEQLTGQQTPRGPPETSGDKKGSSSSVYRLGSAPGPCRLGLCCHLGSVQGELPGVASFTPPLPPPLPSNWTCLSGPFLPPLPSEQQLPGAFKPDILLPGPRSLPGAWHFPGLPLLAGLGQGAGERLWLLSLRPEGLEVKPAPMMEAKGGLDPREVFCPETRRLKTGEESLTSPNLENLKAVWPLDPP
The note with it: protein: recombinant; tags: N-terminal GST; dsDNA, one strand shown. Summed up:
as §1

A further assay deals with T8, ETS2 (Homo sapiens, UniProt P15036 1-469).
T8 sequence: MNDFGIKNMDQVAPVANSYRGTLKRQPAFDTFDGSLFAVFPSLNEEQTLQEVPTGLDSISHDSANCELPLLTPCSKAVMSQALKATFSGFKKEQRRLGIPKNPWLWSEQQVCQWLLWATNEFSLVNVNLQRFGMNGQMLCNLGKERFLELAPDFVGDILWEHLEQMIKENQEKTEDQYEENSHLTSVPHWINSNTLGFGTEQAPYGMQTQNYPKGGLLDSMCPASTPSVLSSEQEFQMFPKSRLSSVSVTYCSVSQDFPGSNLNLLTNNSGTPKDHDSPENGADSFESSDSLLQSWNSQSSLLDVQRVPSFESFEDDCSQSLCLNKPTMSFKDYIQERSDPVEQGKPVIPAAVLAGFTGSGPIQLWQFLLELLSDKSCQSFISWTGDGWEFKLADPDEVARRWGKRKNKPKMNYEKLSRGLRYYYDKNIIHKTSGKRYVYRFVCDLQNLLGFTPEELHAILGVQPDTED
The note with it: protein: recombinant; tags: N-terminal GST; dsDNA, one strand shown. Summed up:
as §1

In another assay the target is T9, SPDEF (Homo sapiens, UniProt O95238 1-335).
T9 sequence: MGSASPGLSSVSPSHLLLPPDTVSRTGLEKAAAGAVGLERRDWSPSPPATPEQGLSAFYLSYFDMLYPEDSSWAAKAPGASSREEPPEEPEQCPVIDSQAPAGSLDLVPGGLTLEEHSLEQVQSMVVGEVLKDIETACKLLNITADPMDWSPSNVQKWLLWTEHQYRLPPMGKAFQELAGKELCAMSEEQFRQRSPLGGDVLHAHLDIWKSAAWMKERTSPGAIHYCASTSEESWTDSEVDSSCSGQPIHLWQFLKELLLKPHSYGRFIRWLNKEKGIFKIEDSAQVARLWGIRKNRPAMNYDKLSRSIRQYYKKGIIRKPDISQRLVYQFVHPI
The note with it: protein: recombinant; tags: N-terminal GST; dsDNA, one strand shown. Summed up:
as §1

In a further assay the target is T10, ETV7 (Homo sapiens, UniProt Q9Y603 1-341).
T10 sequence: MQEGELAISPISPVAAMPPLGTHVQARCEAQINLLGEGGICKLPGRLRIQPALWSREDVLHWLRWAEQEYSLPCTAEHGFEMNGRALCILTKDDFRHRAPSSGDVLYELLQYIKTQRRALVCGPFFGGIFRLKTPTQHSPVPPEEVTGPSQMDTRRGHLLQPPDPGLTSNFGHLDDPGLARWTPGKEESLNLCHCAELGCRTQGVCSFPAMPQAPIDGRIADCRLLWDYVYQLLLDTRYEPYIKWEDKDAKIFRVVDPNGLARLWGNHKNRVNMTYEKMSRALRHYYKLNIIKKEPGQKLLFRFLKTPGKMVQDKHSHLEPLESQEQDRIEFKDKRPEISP
The note with it: protein: recombinant; tags: N-terminal GST; dsDNA, one strand shown. Summed up: as §1

The target in a further assay is T11, ELF5 (Homo sapiens, UniProt Q9UKW6-2 1-255).
T11 sequence: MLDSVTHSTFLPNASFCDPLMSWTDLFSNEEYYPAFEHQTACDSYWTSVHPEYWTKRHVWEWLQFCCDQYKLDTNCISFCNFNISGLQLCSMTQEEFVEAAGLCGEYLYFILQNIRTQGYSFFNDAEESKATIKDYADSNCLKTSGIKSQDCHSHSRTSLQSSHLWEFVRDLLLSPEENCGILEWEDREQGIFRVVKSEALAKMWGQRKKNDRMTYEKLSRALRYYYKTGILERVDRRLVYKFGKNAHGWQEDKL
The note with it: protein: recombinant; tags: N-terminal GST; dsDNA, one strand shown. Summed up: as §1

A further assay addresses T12, ETV3 (Homo sapiens, UniProt P41162-2 1-143).
T12 sequence: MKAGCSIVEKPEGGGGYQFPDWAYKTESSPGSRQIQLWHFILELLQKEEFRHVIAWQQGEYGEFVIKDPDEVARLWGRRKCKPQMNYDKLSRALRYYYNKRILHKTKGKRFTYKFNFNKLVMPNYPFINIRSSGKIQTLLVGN
The note with it: protein: recombinant; tags: N-terminal GST; dsDNA, one strand shown. The method in brief:
as §1

For the next assay, the target named is ETV6 (Homo sapiens, UniProt P41212 1-452). The note with it: protein: recombinant; tags: N-terminal GST; dsDNA, one strand shown. The method in brief: as §1
Sequence of ETV6 (P41212 whole entry): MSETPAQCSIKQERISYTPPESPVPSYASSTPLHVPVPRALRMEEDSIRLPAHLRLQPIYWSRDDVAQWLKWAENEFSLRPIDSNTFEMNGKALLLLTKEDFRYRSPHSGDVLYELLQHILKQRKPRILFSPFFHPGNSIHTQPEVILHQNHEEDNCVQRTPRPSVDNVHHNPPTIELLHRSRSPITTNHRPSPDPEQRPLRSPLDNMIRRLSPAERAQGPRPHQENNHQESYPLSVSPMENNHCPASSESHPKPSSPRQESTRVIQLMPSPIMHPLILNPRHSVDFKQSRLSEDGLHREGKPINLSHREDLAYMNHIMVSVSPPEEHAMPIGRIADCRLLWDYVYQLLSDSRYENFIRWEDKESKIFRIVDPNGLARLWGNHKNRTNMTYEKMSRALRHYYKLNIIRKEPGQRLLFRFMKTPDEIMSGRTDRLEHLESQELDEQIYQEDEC

Sequence of HSF1 (Q00613 whole entry): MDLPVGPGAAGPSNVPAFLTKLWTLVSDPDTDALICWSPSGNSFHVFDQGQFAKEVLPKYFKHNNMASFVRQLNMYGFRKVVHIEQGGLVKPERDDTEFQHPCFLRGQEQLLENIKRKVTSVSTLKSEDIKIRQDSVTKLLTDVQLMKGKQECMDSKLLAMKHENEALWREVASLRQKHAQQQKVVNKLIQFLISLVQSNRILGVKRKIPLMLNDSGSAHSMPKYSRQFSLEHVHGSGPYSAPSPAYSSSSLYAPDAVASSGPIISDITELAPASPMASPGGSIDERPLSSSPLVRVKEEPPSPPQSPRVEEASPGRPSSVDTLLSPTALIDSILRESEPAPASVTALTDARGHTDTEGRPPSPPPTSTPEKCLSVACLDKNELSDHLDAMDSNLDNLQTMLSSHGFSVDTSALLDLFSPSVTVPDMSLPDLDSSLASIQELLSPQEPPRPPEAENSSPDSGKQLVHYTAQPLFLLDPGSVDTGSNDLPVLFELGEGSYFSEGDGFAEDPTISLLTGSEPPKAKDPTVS
Sequence of ETV5 (P41161 whole entry): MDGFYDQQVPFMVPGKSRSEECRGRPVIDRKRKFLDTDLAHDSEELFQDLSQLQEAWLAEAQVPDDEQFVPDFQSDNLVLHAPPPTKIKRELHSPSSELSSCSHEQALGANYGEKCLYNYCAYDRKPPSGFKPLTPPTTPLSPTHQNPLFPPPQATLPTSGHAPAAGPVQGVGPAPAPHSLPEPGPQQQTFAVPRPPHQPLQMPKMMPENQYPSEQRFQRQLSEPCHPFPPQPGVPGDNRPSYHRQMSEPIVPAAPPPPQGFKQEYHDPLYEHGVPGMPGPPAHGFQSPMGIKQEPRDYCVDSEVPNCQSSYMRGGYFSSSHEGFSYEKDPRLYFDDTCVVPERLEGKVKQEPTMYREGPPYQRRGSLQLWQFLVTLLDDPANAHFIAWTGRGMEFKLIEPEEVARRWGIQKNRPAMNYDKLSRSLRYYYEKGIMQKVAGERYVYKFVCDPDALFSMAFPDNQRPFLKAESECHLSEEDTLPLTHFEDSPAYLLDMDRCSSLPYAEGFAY
Sequence of ETV1 (P50549 whole entry): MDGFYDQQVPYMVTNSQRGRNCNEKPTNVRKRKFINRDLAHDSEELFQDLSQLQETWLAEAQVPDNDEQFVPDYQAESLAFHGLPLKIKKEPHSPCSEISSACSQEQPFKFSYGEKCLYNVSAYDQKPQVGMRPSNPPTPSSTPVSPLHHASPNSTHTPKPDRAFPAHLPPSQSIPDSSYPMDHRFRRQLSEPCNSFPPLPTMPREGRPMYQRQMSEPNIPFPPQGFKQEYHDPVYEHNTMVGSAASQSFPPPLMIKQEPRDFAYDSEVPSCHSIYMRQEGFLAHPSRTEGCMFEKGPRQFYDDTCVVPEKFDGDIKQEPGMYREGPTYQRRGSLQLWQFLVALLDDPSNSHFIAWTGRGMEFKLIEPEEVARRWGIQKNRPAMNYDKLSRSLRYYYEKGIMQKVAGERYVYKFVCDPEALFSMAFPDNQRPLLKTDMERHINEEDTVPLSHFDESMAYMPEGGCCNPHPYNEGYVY
Sequence of ELF4 (Q99607 whole entry): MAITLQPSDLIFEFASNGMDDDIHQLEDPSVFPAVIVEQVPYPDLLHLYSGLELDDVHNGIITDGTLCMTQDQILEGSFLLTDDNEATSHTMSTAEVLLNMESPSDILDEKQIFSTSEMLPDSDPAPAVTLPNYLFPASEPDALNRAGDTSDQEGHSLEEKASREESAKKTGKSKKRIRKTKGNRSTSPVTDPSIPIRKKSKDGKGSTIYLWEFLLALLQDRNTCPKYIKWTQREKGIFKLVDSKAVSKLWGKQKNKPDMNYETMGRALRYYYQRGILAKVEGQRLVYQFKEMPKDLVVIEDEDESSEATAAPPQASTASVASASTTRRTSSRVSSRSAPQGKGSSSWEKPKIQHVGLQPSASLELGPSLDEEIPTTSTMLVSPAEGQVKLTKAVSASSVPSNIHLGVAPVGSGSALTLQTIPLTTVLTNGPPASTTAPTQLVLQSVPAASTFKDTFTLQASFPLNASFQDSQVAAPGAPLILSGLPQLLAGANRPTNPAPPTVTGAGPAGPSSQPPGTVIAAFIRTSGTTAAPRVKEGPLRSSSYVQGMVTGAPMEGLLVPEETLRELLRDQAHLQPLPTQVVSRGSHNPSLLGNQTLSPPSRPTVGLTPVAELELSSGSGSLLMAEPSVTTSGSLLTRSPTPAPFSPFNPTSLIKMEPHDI
Sequence of CRX (O43186 whole entry): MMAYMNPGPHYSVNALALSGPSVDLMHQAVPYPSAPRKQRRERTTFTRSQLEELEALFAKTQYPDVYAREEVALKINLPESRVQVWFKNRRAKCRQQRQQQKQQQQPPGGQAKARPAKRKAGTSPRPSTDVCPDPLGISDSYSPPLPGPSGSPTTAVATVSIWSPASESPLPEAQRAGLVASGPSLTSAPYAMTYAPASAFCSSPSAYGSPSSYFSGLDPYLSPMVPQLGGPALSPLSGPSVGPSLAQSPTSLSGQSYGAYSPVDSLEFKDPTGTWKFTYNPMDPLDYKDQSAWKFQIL

ATTGGT: the binding signal is 1.21 fold enrichment (6-mer frequency, TF over GST control) with FEV; 1.29 fold enrichment (6-mer frequency, TF over GST control) with ETV5; 1.12 fold enrichment (6-mer frequency, TF over GST control) with HSF1; 1.24 fold enrichment (6-mer frequency, TF over GST control) with SPIC; 1.27 fold enrichment (6-mer frequency, TF over GST control) with ELF4; 1.19 fold enrichment (6-mer frequency, TF over GST control) with ELK4. Also, the binding signal with ETV2 is 1.01 fold enrichment (6-mer frequency, TF over GST control); with ELF3, 1.14 fold enrichment (6-mer frequency, TF over GST control); in the assay with CRX, 1.2 fold enrichment (6-mer frequency, TF over GST control); with ETV1 it was 1.29 fold enrichment (6-mer frequency, TF over GST control); with ERF, 1.21 fold enrichment (6-mer frequency, TF over GST control); with ETV3L, 1.24 fold enrichment (6-mer frequency, TF over GST control). For the same sequence, the binding signal in the assay with ETS2 is 1.34 fold enrichment (6-mer frequency, TF over GST control); with SPDEF it was 1.26 fold enrichment (6-mer frequency, TF over GST control); with ETV7 it was 1.27 fold enrichment (6-mer frequency, TF over GST control); with ELF5, 1.19 fold enrichment (6-mer frequency, TF over GST control); with ETV3 it was 1.24 fold enrichment (6-mer frequency, TF over GST control); with ETV6, 1.13 fold enrichment (6-mer frequency, TF over GST control).
